Results from PubChem BioAssay (NCI).
Compounds without any hit were thinned out: in the full panel of roughly 79,000, 15% have a hit. Values without a mark were called inactive. Activity calls are given as the source filed them. Cut-off read from the data, not from the text of the source: active = growth inhibition above about 70%; inactive = the rest.

Assays:
[1] = NCI Yeast Anticancer Drug Screen. Data for the rad50 strain (AID 155);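 note: 0% = growth of vehicle-only cultures of the same strain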; conditions: S. cerevisiae rad50 strain growth inhibition; at 50.0 µM; active compounds read high
Procedure, shortened: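 Readout: growth inhibition relative to vehicle-treated cultures. Compound exposure was carried out in a genetically defined yeast strain deficient in DNA damage repair.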

[2] = NCI Yeast Anticancer Drug Screen. Data for the mec2-1 strain (AID 157); conditions: S. cerevisiae mec2-1 strain, at 50.0 µM, active compounds read high
Procedure, shortened: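 Test agents were screened against the mec2-1 yeast strain, with defined DNA repair or cell cycle alteration. Growth was scored as inhibition against vehicle-only controls.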

[3] = NCI Yeast Anticancer Drug Screen. Data for the mlh1 rad18 strain (AID 175); conditions: S. cerevisiae mlh1 rad18 strain growth inhibition; at 50.0 µM; active compounds read high
Procedure, shortened: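 In this whole-cell yeast screen, a strain with altered DNA damage repair is challenged with compound, and its growth is measured against matched vehicle-treated controls.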

[4] = NCI Yeast Anticancer Drug Screen. Data for the cln2 rad14 strain (AID 165);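 note: 0% = growth equal to vehicle treated cultures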; conditions: S. cerevisiae cln2 rad14 strain, at 50.0 µM, active compounds read high
Procedure, shortened: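 Growth of compound-exposed yeast (cln2 rad14 genotype) measured and expressed as inhibition relative to vehicle.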

[5] = NCI Yeast Anticancer Drug Screen. Data for the bub3 strain (AID 167); conditions: S. cerevisiae bub3 mutant strain, at 50.0 µM, active compounds read high
Procedure, shortened: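 Readout: yeast growth inhibition, expressed relative to vehicle-only wells. The test organism is a mutant strain from a panel with lesions in DNA repair or checkpoint genes.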

[6] = NCI Yeast Anticancer Drug Screen. Data for the sgs1 mgt1 strain (AID 161);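 note: 0% = growth of cultures given vehicle only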; conditions: S. cerevisiae sgs1 mgt1 strain, at 50.0 µM, active compounds read high
Procedure, shortened: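 Read-out: growth inhibition vs vehicle controls. Cells: mutant yeast strain deficient in DNA damage repair.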

Structure (SMILES)	growth inhibition [1]	growth inhibition [2]	growth inhibition [3]	growth inhibition [4]	growth inhibition [5]	growth inhibition [6]
CNCCc1ccc(O)c(O)c1	-1.6%	-13.2%	-6.15%	–	–	–
CC1NCCc2cc(O)c(O)cc21 (configuration not stated)	4.35%	6.3%	40%	–	–	–
Brc1ccc(C[N+]23CCN(CC2)CC3)cc1	-14.2%	-35.1%	-16%	–	–	–
O=C(CCN1CC=C(c2ccccc2)CC1)NCc1ccccc1	5%	-6.8%	8.55%	–	–	–
NC(N)=N/N=C/c1ccc(Cl)c(Cl)c1	8.45%	-3.15%	21.4%	-9.25%	-3.6%	–
Cc1ccc(-c2cc(Cl)c3cc(S(=O)(=O)F)ccc3n2)cc1	-4%	-16.6%	-9.1%	–	–	–
CCCCCCCCCCCCCCCC[As](=O)(O)CCCCCCCCCCCCCCCC	-6.35%	–	–	4.25%	7.2%	-17.8%
COc1ccccc1NC1=NCCS1	20.9%	-12.9%	15.4%	–	–	–
COc1cccc(N=C(N)N[N+](=O)[O-])c1	-13.2%	-32%	-7.25%	–	–	–
CSC(=S)NNC(=O)c1cccc(S(=O)(=O)F)c1	-2.95%	-8.8%	50.7%	–	–	–
CC(Cc1ccccc1)N(C)CC1C(=O)C2CCC1C2 (configuration not stated)	10.5%	-12.6%	6.25%	–	–	–
O=[N+]([O-])c1ccc(C[N+]23CCN(CC2)CC3)cc1	5.9%	-16.7%	3.8%	–	–	–
COC[n+]1cccc(C2CCC[N+]2(C)C)c1 (configuration not stated)	6.35%	–	15.5%	9.9%	1.8%	6.8%
C[Si](C)(C)[C@@]1([Se]c2ccccc2)CC[C@@H]1C(=O)c1ccccc1	-11.6%	–	-23.9%	-18.2%	-27.4%	-26.4%
CCCOP1(=O)C=C(C)C(Cl)=C(C)C1 (configuration not stated)	33.5%	–	34.8%	-1.45%	–	20%
CC1CC(C)(C)[N+](C)(CCC(C(N)=O)(c2ccccc2)c2ccccc2)C1 (configuration not stated)	-8.2%	–	3.05%	12.3%	-16.4%	-7.8%
CS(=O)(=O)c1ccc(COP(N)(=O)N(CCCl)CCCl)cc1 (configuration not stated)	17.1%	–	17.7%	11.3%	-4.2%	-0.95%
C=CCc1cc(OC)c2c(c1OC)OCO2	6.3%	–	7.05%	2.05%	-1.9%	-0.7%
C1C[N-]CC[N-]1.C1C[N-]CC[N-]1.N#CS.[Ni+2]	5.1%	–	-5.4%	-11.9%	7.6%	1.4%
O=C1NCCCC1(Cl)Cl	4.75%	–	13.2%	-16.3%	-10.6%	–
Cc1cc(Nc2ccc(N(CCCl)CCCl)cc2)c(C)cc1O	31.7%	–	6.8%	-5.85%	-4.15%	5.75%
COc1ccc(N2C(=O)C3C4c5ccccc5C(C3C2=O)[n+]2ccccc24)cc1 (configuration not stated)	27.2%	–	10.6%	-49.5%	-0.45%	9.7%
COc1ccc2c(c1O)CN1CCc3cc4c(cc3C1C2)OCO4 (configuration not stated)	–	22.1%	19.9%	25.9%	43.2%	28.6%
O=[N+]([O-])c1cc([As](=O)(O)O)ccc1S(=O)(=O)O	-0.6%	–	2.2%	-3%	9.2%	7%
O=C(Nc1cccc(S(=O)(=O)F)c1)c1cccc([N+](=O)[O-])c1	96.5% (active)	–	96.8% (active)	91.7% (active)	95.6% (active)	98.5% (active)
[Cl][Ni][Cl].[NH-]CCN1CC1.[NH-]CCN1CC1	-9.75%	–	-5.75%	-26.4%	-4.55%	19.4%
